Data reported in PubChem BioAssay AID743449 (Broad Institute, 2014).
Hit rate of the full screen: of about 9,900 compounds, about 90 (0.9%) were called active. Roughly 2% stayed inconclusive and do not appear here. What follows is part of a selection rich in actives, with near analogues and random picks from the rest. Values without a mark were called inactive.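 The calls were made as follows: active = mean normalized replicate activity at least 50 and at least half of replicates each reaching 50; inconclusive = only one of the two criteria met; inactive = neither criterion met.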

test: YAP1 pathway inhibitors via CTGF transcript, primary screen, DLD1 colon cancer cells, RT-qPCR, single point (AID 743449); settings: DLD1 CTGF mRNA qPCR, 24 h; at 12.5 µM; stronger effect = higher value;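 also: 0% = neutral control wells and 100% = dasatinib control wells; higher means stronger suppression of CTGF expression like dasatinib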

| Compound | inhibition |
| --- | --- |
| C[C@@H]1CN([C@@H](C)CO)C(=O)c2cccc(NC(=O)c3nc4ccccc4s3)c2O[C@@H]1CN(C)C(=O)Nc1ccc2c(c1)OCO2 | 13.9% |
| C[C@@H]1CN([C@@H](C)CO)S(=O)(=O)c2ccc(C#Cc3cccc(F)c3)cc2O[C@@H]1CN(C)S(=O)(=O)c1cn(C)cn1 | 40.9% |
| Cc1ccccc1-c1ccc([C@@H]2[C@H](CO)N3CCCCN(S(=O)(=O)Cc4ccccc4)C[C@@H]23)cc1 | 26% |
| CNC[C@H]1Oc2c(NC(=O)Nc3cccc4ccccc34)cccc2C(=O)N([C@H](C)CO)C[C@@H]1C | 50.9% (active) |
| COc1ccccc1NC(=O)N1CCCCN2[C@@H](CO)[C@H](c3ccc(-c4cccc(C#N)c4)cc3)[C@@H]2C1 | 75% (active) |
| C[C@@H]1CN([C@@H](C)CO)C(=O)c2cccc(NC(=O)c3nc4ccccc4s3)c2O[C@H]1CN(C)C(=O)Nc1ccc2c(c1)OCO2 | 52.6% (active) |
| COc1ccc(-c2ccc([C@@H]3[C@@H](CO)N4C(=O)CN(C(=O)Cc5ccccn5)C[C@@H]34)cc2)cc1 | 16.8% |
| C[C@@H]1CN([C@@H](C)CO)S(=O)(=O)c2ccc(C#Cc3cccc(F)c3)cc2O[C@H]1CN(C)S(=O)(=O)c1cn(C)cn1 | 8.89% |
| Cc1ccccc1-c1ccc([C@H]2[C@@H](CO)N3CCCCN(S(=O)(=O)Cc4ccccc4)C[C@@H]23)cc1 | 66% (active) |
| COCc1cn(CC[C@@H]2CC[C@@H](NC(=O)Nc3c(C)noc3C)[C@@H](CO)O2)nn1 | 4.39% |
| CO[C@H](CN(C)Cc1ccc2c(c1)OCO2)[C@@H](C)CN(C(=O)Nc1ccc(F)cc1)[C@H](C)CO | -17.7% |
| C[C@@H]1CN([C@@H](C)CO)C(=O)c2c(c3ccccc3n2C)-c2ccccc2CO[C@H]1CN(C)S(=O)(=O)c1ccc([N+](=O)[O-])cc1 | 7.85% |
| CCS(=O)(=O)Nc1ccc2c(c1)C(=O)N(C)[C@H]1CC[C@H](CC(=O)N3CCN(C)CC3)O[C@H]1CO2 | 51.4% (active) |
| O=C(c1cccc(F)c1)N1CCCCN2[C@H](C1)[C@@H](c1ccc(C#CC3(O)CCCC3)cc1)[C@@H]2CO | 30.5% |
| C[C@@H]1CN([C@H](C)CO)C(=O)c2ccccc2-c2ccccc2CO[C@@H]1CN(C)C(=O)Nc1cccc(C(F)(F)F)c1 | 14.3% |
| C[C@@H]1CN([C@H](C)CO)C(=O)CCCn2nncc2CO[C@H]1CN(C)Cc1cccc(C(F)(F)F)c1 | 20.5% |

| Compound | inhibition |
| --- | --- |
| CO[C@H]1CN(C)C(=O)c2cc(NC(=O)Nc3ccccc3F)ccc2OC[C@@H](C)N(CCC(F)(F)F)C[C@@H]1C | 8.27% |
| C[C@@H]1CN([C@@H](C)CO)C(=O)c2ccccc2-c2ccccc2CO[C@@H]1CN(C)Cc1ccccc1C(F)(F)F | -64.4% |
| C[C@H]1CN([C@@H](C)CO)C(=O)c2c(c3ccccc3n2C)-c2ccccc2CO[C@@H]1CN(C)S(=O)(=O)c1ccc([N+](=O)[O-])cc1 | 23.9% |
| C[C@H]1CN([C@@H](C)CO)C(=O)c2cc(NS(=O)(=O)c3cn(C)cn3)ccc2O[C@H]1CN(C)S(=O)(=O)c1ccc(F)cc1 | -21.9% |
| CN1[C@H](C(=O)Nc2nccs2)[C@@H](CO)[C@@H]2Cn3c(ccc(-c4ccccc4F)c3=O)[C@@H]21 | -2.79% |
| C[C@@H]1CCCCO[C@H](CN(C)C(=O)Nc2ccccc2)[C@H](C)CN([C@@H](C)CO)C(=O)c2cc(NC(=O)Nc3ccccc3)ccc2O1 | 0.777% |
| COc1ccc(S(=O)(=O)N(C)C[C@@H]2Oc3c(NC(=O)c4nc5ccccc5s4)cccc3C(=O)N([C@H](C)CO)C[C@H]2C)cc1 | 9.74% |
| CO[C@@H](CN(C)S(=O)(=O)c1cccc(Cl)c1)[C@H](C)CN(C(=O)Nc1ccccc1F)[C@H](C)CO | -17% |
| COc1ccccc1-c1ccc2c(c1)[C@H]1[C@H](CCN1S(=O)(=O)c1ccc(C)cc1)[C@@H](CO)N2 | 17.3% |
| C[C@H](O)C#Cc1ccc([C@@H]2[C@H]3CN(C(=O)c4ccc5c(c4)OCO5)CCCCN3[C@H]2CO)cc1 | -48.5% |
| COCC(=O)NC[C@@H]1[C@@H](c2ccccc2)[C@H](CO)N1C(=O)c1ccccc1 | 19.2% |
| Cc1ccc(S(=O)(=O)N2C[C@@H](O)COC[C@H]3O[C@@H](CC(=O)NCc4ccc5c(c4)OCO5)CC[C@@H]32)cc1 | 25.4% |
| CCCNC(=O)N1[C@@H](C#N)[C@@H](c2ccc(C#Cc3cccc(F)c3)cc2)[C@@H]1CO | 40.6% |
| C[C@H](CO)N1C[C@H](C)[C@H](CN(C)Cc2ccccc2C(F)(F)F)OCc2ccccc2-c2ccccc2C1=O | 26.5% |
| C[C@@H]1CC=CC[C@@H](c2cccc(Cl)c2)NC(=O)[C@H](Cc2ccccc2)N(C)C(=O)c2ccccc2O1 (mixture of isomers) | 50.4% (active) |
